What is called Inhibition is how much of the control response was suppressed. High values mean strong suppression, low ones little suppression.

In ChEMBL document CHEMBL1157539, “Thousands of chemical starting points for antimalarial lead identification” (Nature, 2010) one finds Inhibition data, which are given here for 40 molecules.

In the experiment the test system is HepG2. Briefly: GSK_TCMDC: Percent inhibition of human HepG2 cell line. Test compounds present at 10uM. The experiment is classed as functional.
For the molecule `O=C(CCc1cccnc1)Nc1cccc(-c2ccc(-c3nc4cc(C(F)(F)F)ccc4[nH]3)s2)c1`, the Inhibition came to 35%. Molecule `Cn1nc(-c2cccc(CNC3CCc4ccccc43)c2)c2cnc(NCCCN3CCCC3)nc21` (stereo not given) gave an Inhibition of 29%.

In turn, `Cc1c(Cc2ccc(F)cc2)c(Cl)nc2nc(N)nc(N)c12` yielded an Inhibition of 66%. For `O=C(O)C(F)(F)F.c1cc(CNCC2CCCO2)cc(-c2ccc(-c3nc4ccccc4[nH]3)s2)c1` (stereo not given) the value was 8%; for `Cc1cccc2nc(-c3cccc(-c4ccc(NC(=O)C(C)(C)c5ccccn5)cc4)c3)[nH]c12`, 0%. The result for `CCOC(=O)c1ccc(NC(=O)NC2CCN(CCCCCNC(=O)/C=C/c3ccc(Cl)c(Cl)c3)C2)cc1` (stereo not given) reads 23%; that for `CCOC(=O)CC[C@H](NC(=O)c1ccc(NS(=O)(=O)c2ccc(-c3cnc(N)[nH]c3=O)cc2)cc1)C(=O)OCC`, 5%. As to `NS(=O)(=O)c1cncc(-c2ccc3nccc(-c4cn[nH]c4)c3n2)c1`, the Inhibition is given as 33%.

`CC(C)c1sc(N2CCN(C)CC2)nc1C(=O)NCCc1cccc(Cl)c1.O=C(O)C(F)(F)F` came in with an Inhibition of 9%. For `O=C(Nc1cccc(CN2CCCN(CCc3ccccc3)CC2)c1)c1cc2ccccc2s1.O=C(O)C(F)(F)F` the value was 37%; for `CO/C(=C\C=C\c1cc2cc(Cl)c(Cl)cc2[nH]1)C(=O)NC1CCN(CCCc2ccccc2)CC1`, 59%. The molecule `Nc1nc(N)c2c(Cl)c(CNc3cccc(C(=O)O)c3)ccc2n1` registered an Inhibition of 69%. For `CNC(=O)/C=C/c1cc(NC(=O)Nc2ccnc3c(Br)cccc23)ccc1OC` the value was 12%; for `CS(=O)(=O)CCNCc1nc(-c2ccc3c(Nc4ccc(Cl)cc4F)ccnc3c2)cs1`, 19%; for `Cc1cccc2nc(-c3ccc(-c4ccc(NC(=O)C(C)CN(C)C)cc4)s3)[nH]c12` (stereo not given), 23%. `CCCC(C)Nc1nc(C)cc(N[C@@H](Cc2ccccc2)C(=O)Nc2ccc(OC)cc2)n1.O=C(O)C(F)(F)F` (stereo not given in full): the Inhibition came to 24%. Consider `CC(CN1CCN(C)CC1)C(=O)Nc1cccc(-c2cccc(-c3nc4ccccc4[nH]3)c2)c1` (stereo not given), for which the Inhibition is given as 23%. On to `COCCNCc1ncsc1-c1ccc2c(Nc3ccc(Oc4ccccc4)cc3)ccnc2c1`, for which the Inhibition is on record as 34%. The result for `Cl.N#Cc1ccc2c(c1)CCN(CCC1CCC(NC(=O)/C=C/c3ccc(F)c4ccccc34)CC1)CC2` (stereo not given) reads 29%. For `O=C(O)C(F)(F)F.c1cncc(CCNCc2cccc(-c3csc(-c4nc5ccccc5[nH]4)c3)c2)c1` the value was 26%; for `CC(C)Cc1nc(N)nc(N)c1-c1ccc(Cl)cc1`, 5%; for `O=C(C=Cc1ccc(Cl)c(Cl)c1)NCCCCCN1CCC(CCNS(=O)(=O)c2ccc(Br)cc2)CC1`, 58%.

On to `CCN(CCN(C)C)Cc1ccc(-c2ccc(NS(=O)(=O)c3cccc4cccnc34)cc2)cc1.O=C(O)C(F)(F)F`, for which the Inhibition is on record as 16%. The molecule `CC1CN(Cc2ccccc2)CCN1c1ccc(NC(=O)c2ccc(F)cc2)cc1.O=C(O)C(F)(F)F` (stereo not given) came in with an Inhibition of 0%. The result for `O=C(O)C(F)(F)F.O=[N+]([O-])c1cccc(CNC2CCN(Cc3ccc4ccccc4c3)CC2)c1` reads 12%; that for `CC(C)NCc1cccc(-c2ccc(-c3nc4cc(C(F)(F)F)ccc4[nH]3)cc2)c1.O=C(O)C(F)(F)F`, 7%; that for `Cl.N=C(N)NN=Cc1cc2ccccc2c2ccccc12`, 25%. Molecule `Cc1cc(N2CCCC2)nc(Nc2ccc(NC(=O)COc3ccccc3)cc2)n1` gave an Inhibition of 43%. The result for `CN1CCC(NCc2cccc(-c3ccc(S(=O)(=O)NCCN4CCCC4)s3)c2)CC1.O=C(O)C(F)(F)F` reads 10%; that for `COc1cc(NC(=O)c2ccc(-c3ccc(C(C)=O)cc3)s2)ccc1OCCN1CCCC1`, 31%; that for `CCC1N=C(N)N=C(N)N1OCc1cccc2ccccc12` (stereo not given), 66%. `Cl.O=C1Nc2ccc3ncccc3c2/C1=C/Nc1ccc(N2CCN(CCO)CC2)cc1`: the Inhibition is reported as 34%. The result for `CSc1cccc(Nc2nc3ccc(S(=O)(=O)NC(C)C(C)C)cc3n2[C@H](C)C(C)(C)C)c1` (stereo not given in full) reads 0%. As to `Cc1ccc(NC(=O)NC2CCN(CCCCCNC(=O)C3CC3c3ccc(Cl)c(Cl)c3)CC2)cc1` (stereo not given), the Inhibition amounted to 35%.

`CNS(=O)(=O)Cc1ccc(Nc2nccc(Nc3cccc4c3cnn4C(=O)Nc3ccccc3)n2)cc1` had an Inhibition of 45%. Consider `COc1ccc(NC(=O)CCNc2ccnc(NCCc3ccc(F)cc3)n2)cc1.O=C(O)C(F)(F)F`, for which the Inhibition was determined as 4%.

As to `CC1(C)C=C(c2ccncc2)c2cc(Cl)ccc2O1.Cl`, the Inhibition is given as 0%. For `Cl.NC(=O)Nc1ccc2cn[nH]c2c1` the value was 4%. As for `Cc1cc(N2CC=CCC2)nc(NC(=N)Nc2ccc(Cl)cc2)n1`, the Inhibition is on record as 0%. With `Cc1cc(Cl)c(S(=O)(=O)N(C)c2ccccc2)cc1OCC(=O)NC1CCCCC1`, the Inhibition worked out at 3%.
